This is a sample that favours compounds with a hit; in the whole collection about 6.7% have one here.
T cruzi growth = blocks T. cruzi growth in NIH3T3 culture. T. cruzi beta-gal in NIH3T3, GalScreen luminescence, 90 h. inhibition, % at 8.34 µM. 77,000 compounds, 5.9% hits. AID 624255;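 active = mean inhibition above about 93%, with at least 55% of replicates each passing it, limit read from the data, passing the limit was not always enough; inconclusive = only one of those two conditions holds; inactive = neither condition holds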
Pf Dd2 inh = blocks growth of Plasmodium falciparum Dd2 parasites | P. falciparum Dd2 growth, SYBR Green, 72 h; hits give low values | activity change, % at 10 µM | 94,000 compounds, 2.3% hits; in the data active = activity change below about -80%; inconclusive = no clear call, values can overlap the other calls
C diff growth = inhibitors of Clostridium difficile growth; 86,000 compounds, 0.25% hits; Clostridium difficile clinical isolate growth, OD600, 24 h; hits give low values; AID 1259249; growth activity, negative = inhibition, % at 16 µg/mL (by protocol);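 active = mean growth activity at or below -80% and every replicate also at or below -80%; inconclusive = mean at or below -80% but some replicate above -80%; inactive = mean growth activity above -80%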;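 note: 0% = DMSO wells and -100% = levofloxacin 16 µg/mL wells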
An asterisk follows results filed as active; ? = inconclusive; . = no result given.

SMILES | T cruzi growth | Pf Dd2 inh | C diff growth
C[C@@H]1CN([C@H](C)CO)C(=O)c2ccccc2-c2ccccc2CO[C@@H]1CN(C)C(=O)Nc1cccc(Cl)c1Cl | . | -69 | -3
C[C@@H]1CN([C@H](C)CO)C(=O)c2cc(-c3cccc(F)c3)cnc2O[C@@H]1CN(C)S(=O)(=O)c1cccc(F)c1 | 44 | -16 | .
CCC(=O)N(C)C[C@H]1Oc2cc(C#CCC(C)C)ccc2S(=O)(=O)N([C@H](C)CO)C[C@@H]1C | 55 | -11 | -2
Cc1noc(C)c1S(=O)(=O)Nc1ccc2c(c1)C(=O)N([C@@H](C)CO)C[C@H](C)[C@H](CN(C)S(=O)(=O)c1ccc(Cl)cc1)OCCCC[C@@H](C)O2 | 91 | -73 | 0
Cc1noc(C)c1NC(=O)Nc1ccc2c(c1)C(=O)N(C)[C@@H]1CC[C@H](CC(=O)N(C)C)O[C@H]1CO2 | 3 | 1 | -4
C[C@@H]1CCCCO[C@@H](CN(C)C(=O)Nc2ccc3c(c2)OCO3)[C@@H](C)CN([C@@H](C)CO)C(=O)c2cc(NC(=O)CCC(F)(F)F)ccc2O1 | . | -61 | -7
CCCC#Cc1cnc2c(c1)C(=O)N([C@H](C)CO)C[C@@H](C)[C@@H](CN(C)C(=O)Nc1cccc(F)c1)O2 | 66 | -36 | 14
COc1ccc(C#Cc2ccc3c(c2)O[C@H](CN(C)S(=O)(=O)c2ccccc2F)[C@@H](C)CN([C@H](C)CO)S3(=O)=O)cc1 | . | -87* | 3
C[C@H]1CN([C@@H](C)CO)C(=O)c2cccc(NC(=O)CCCCCC(=O)Nc3ccccc3N)c2O[C@@H]1CN(C)Cc1ccc(Cl)c(Cl)c1 | . | -92* | 2
COc1ccc(S(=O)(=O)Nc2ccc3c(c2)C(=O)N([C@@H](C)CO)C[C@@H](C)[C@@H](CN(C)S(=O)(=O)c2cn(C)cn2)OCCCC[C@@H](C)O3)cc1 | -65 | 7 | 0
C[C@H](CO)N1C[C@H](C)[C@@H](CN(C)C(=O)Nc2ccc3c(c2)OCO3)Oc2c(NC(=O)c3nc4ccccc4s3)cccc2C1=O | -240 | -45 | .
O=C(C[C@@H]1CC[C@H]2[C@@H](COC[C@@H](O)CN2C(=O)Nc2ccc(Cl)c(Cl)c2)O1)NCc1ccc(Cl)cc1 | 51 | -5 | -91*
O=C(C[C@H]1CC[C@H]2[C@@H](COC[C@@H](O)CN2S(=O)(=O)c2ccc(F)cc2)O1)NCc1ccncn1 | 6 | 10 | .
O=C(c1cccc(F)c1)N1CCCCN2[C@H](CO)[C@H](c3ccc(-c4cncnc4)cc3)[C@@H]2C1 | 75 | -1 | 0
O=C(NCC1CC1)[C@@H]1[C@@H](CO)[C@@H]2Cn3c(ccc(C4=CCCC4)c3=O)[C@@H]2N1Cc1ccccc1F | 86 | . | -5
CCCNC(=O)N1[C@H](C#N)[C@@H](c2ccccc2C2=CCCC2)[C@@H]1CO | . | -89* | -2
C[C@@H]1CCCCO[C@H](CN(C)C(=O)Nc2ccc(C(F)(F)F)cc2)[C@@H](C)CN([C@H](C)CO)C(=O)c2cc(NS(=O)(=O)c3cn(C)cn3)ccc2O1 | 21 | -16 | 1
C[C@H]1CCCCO[C@@H](CN(C)Cc2ccc3c(c2)OCO3)[C@@H](C)CN([C@@H](C)CO)C(=O)c2cc(NC(=O)Cc3ccccc3)ccc2O1 | 109 | -83* | -3
CN1c2ccc(C#Cc3cccnc3)cc2[C@H]2[C@H](CCN2C(=O)C2CCCC2)[C@H]1CO | . | -89* | 0
O=C(C[C@H]1CC[C@H](NC(=O)Nc2cc(F)ccc2F)[C@H](CO)O1)Nc1ccccc1 | . | . | 8
COc1ccc(NC(=O)Nc2ccc3c(c2)C(=O)N([C@H](C)CO)C[C@H](C)[C@@H](CN(C)CC2CC2)OCCCC[C@@H](C)O3)cc1 | 38 | -59 | 5
Cc1ccc(S(=O)(=O)Nc2cccc3c2O[C@@H](CN(C)Cc2ccc(C(=O)Nc4ccccc4N)cc2)[C@@H](C)CN([C@H](C)CO)C3=O)cc1 | . | -83* | 8
C[C@H]1CN([C@@H](C)CO)C(=O)c2c(c3ccccc3n2C)-c2ccccc2CO[C@H]1CN(C)C(=O)Nc1ccc(-c2ccccc2)cc1 | . | -89* | 2
C[C@@H]1CN([C@@H](C)CO)C(=O)c2cc(NC(=O)Nc3ccc(C(F)(F)F)cc3)ccc2O[C@H]1CN(C)CC1CCCCC1 | 57 | -86* | -2
C[C@@H]1CN([C@@H](C)CO)C(=O)c2cccc(NC(=O)C3CCOCC3)c2O[C@@H]1CN(C)Cc1ccc(Oc2ccccc2)cc1 | 42 | -44 | 5
SMILES | T cruzi growth | Pf Dd2 inh | C diff growth
C[C@H](O)C#Cc1cnc2c(c1)C(=O)N([C@@H](C)CO)C[C@H](C)[C@H](CN(C)CC1CCCCC1)O2 | -3 | 10 | 7
COc1ccc(CN(C)C[C@H]2Oc3c(NC(=O)c4nc5ccccc5s4)cccc3C(=O)N([C@@H](C)CO)C[C@@H]2C)cc1 | 92 | -42 | 7
O=C(C[C@@H]1C=C[C@H](NC(=O)c2cccnc2)[C@@H](CO)O1)NCCN1CCCCC1 | 0 | 21 | -4
O=C(C[C@H]1CC[C@H]2[C@@H](COC[C@@H](O)CN2Cc2cccc(C(F)(F)F)c2)O1)NCc1ccccc1 | -35 | -4 | 10
O=C(CN1CCOCC1)NCC[C@@H]1CC[C@H](NC(=O)Nc2ccc(Cl)cc2)[C@@H](CO)O1 | 57 | 5 | -1
C[C@@H]1CN([C@@H](C)CO)C(=O)Cc2cc(NC(=O)Nc3ccc4c(c3)OCO4)ccc2O[C@@H]1CN(C)S(=O)(=O)c1ccccc1 | -47 | 0 | -4
C[C@@H]1CN([C@H](C)CO)S(=O)(=O)c2ccc(C3=CCCCC3)cc2O[C@H]1CN(C)C(=O)c1ccc(F)cc1 | 109 | -63 | 0
C[C@@H]1CCCCO[C@@H](CN(C)S(=O)(=O)c2cn(C)cn2)[C@@H](C)CN([C@H](C)CO)C(=O)c2cc(NC(=O)Nc3cccc4ccccc34)ccc2O1 | -17 | -39 | 13
C[C@@H]1CN([C@@H](C)CO)S(=O)(=O)c2ccc(C#Cc3ccccc3)cc2O[C@H]1CN(C)C(=O)Cc1ccccn1 | 72 | -84* | -19
COc1ccc2c3c([nH]c2c1)[C@@H](CO)N(Cc1ccccc1)CC31CN(C(=O)NC(C)C)C1 | . | -49 | 0
Cc1cccc(S(=O)(=O)N2CCCCN3[C@H](CO)[C@H](c4ccc(-c5ccccc5)cc4)[C@H]3C2)c1 | 62 | -72 | 52
O=S(=O)(c1ccccc1)N1C[C@@H]2[C@H](c3ccccc31)[C@H](CO)N2Cc1ccc(F)cc1 | 94 | -8 | -1
C[C@H]1CN([C@@H](C)CO)C(=O)c2cccc(NS(=O)(=O)c3cn(C)cn3)c2O[C@H]1CN(C)Cc1ccc(C(=O)O)cc1 | 26 | -11 | -1
C[C@H]1CN([C@@H](C)CO)S(=O)(=O)c2ccc(-c3ccc(C(=O)N(C)C)cc3)cc2O[C@H]1CN(C)C(=O)C1CC1 | 69 | -17 | .
CO[C@H]1CN(C)C(=O)c2ccc(NC(=O)c3ccc(-c4ccccc4)cc3)cc2OC[C@@H](C)NC[C@H]1C | 62 | -86* | .
CCCC(=O)Nc1ccc2c(c1)C(=O)N(C)C[C@@H](OC)[C@@H](C)CN(CC1CCOCC1)[C@H](C)CO2 | -9 | . | .
C[C@H]1CN([C@@H](C)CO)C(=O)c2cc(NC(=O)CCC(F)(F)F)ccc2O[C@H]1CN(C)S(=O)(=O)c1ccccc1 | 7 | 9 | 2
CCCNC(=O)N(C)C[C@H]1Oc2ncc(C#CC3(O)CCCC3)cc2C(=O)N([C@H](C)CO)C[C@@H]1C | . | 25 | -1

High-throughput results as filed in PubChem.
